In PubChem BioAssay one finds growth inhibition, inhibition and outcome data, which are given here for 20 compounds.

The nature of assay [1]: antimalarial activity against Dd2 strain (AID 2302;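 active = growth inhibition above 50% at the single 2 µM test dose, taken to imply half-maximal potency below 2 µM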;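 note: 0% = DMSO untreated growth and 100% = chloroquine plus artemisinin killed control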). Particulars: P. falciparum Dd2 in RBCs, LDH growth readout, 72 h; at 2 µM; stronger effect = higher value.
The nature of assay [2]: HepG2 cytotoxicity, primary screen, cytotoxicity control for P. falciparum antimalarial project, cell-based, ATP luminescence (AID 2303;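 active = inhibition above 50%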;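 note: 0% = DMSO wells and 100% = digitonin-killed cells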). Particulars: HepG2 viability, 24-48 h, at 10 µM, stronger effect = higher value.
Assay [3] deals with L-lactate dehydrogenase (Plasmodium falciparum (isolate CDC / Honduras)) (UniProt Q27743). In words: PfLDH activity inhibition – cell lysate, 3D7 strain, counter-screen for P. falciparum growth inhibition project (AID 2304).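 Note: 0% = vehicle and 100% = reference inhibitor.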 Particulars: P. falciparum 3D7 crude extract, LDH APAD/NBT absorbance; at 2 µM; stronger effect = higher value.
L-lactate dehydrogenase (Plasmodium falciparum (isolate CDC / Honduras)), sequence (Q27743 whole entry, looked up): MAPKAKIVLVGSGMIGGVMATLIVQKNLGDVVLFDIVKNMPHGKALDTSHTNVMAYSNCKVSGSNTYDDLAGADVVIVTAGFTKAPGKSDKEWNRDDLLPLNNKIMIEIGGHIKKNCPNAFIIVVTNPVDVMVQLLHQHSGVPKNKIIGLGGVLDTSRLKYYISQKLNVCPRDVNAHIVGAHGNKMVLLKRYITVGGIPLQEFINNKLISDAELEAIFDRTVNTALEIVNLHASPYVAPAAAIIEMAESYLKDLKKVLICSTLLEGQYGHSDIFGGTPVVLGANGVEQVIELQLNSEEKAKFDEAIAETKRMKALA
Assay [4] is described as follows: inhibition of 3D7 malaria parasite growth – strain 3D7 (AID 2306).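 Note: 0% = DMSO wells and 100% = chloroquine plus artemisinin control wells.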 The following applies: P. falciparum 3D7 erythrocytic growth, LDH absorbance, 72 h; at 2 µM; stronger effect = higher value.
The target in assay [5] is Calcium-dependent protein kinase 1 (Plasmodium falciparum (isolate 3D7)) (UniProt P62344). In words: PfCDPK1 kinase inhibitors, biochemical, TCAMS library (AID 1159585; cut-off not given, nearly all actives have IC50 up to about 0.98 µM;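 note: inhibitors leave more ATP so luminescence rises with inhibition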). The following applies: recombinant PfCDPK1, Kinase-Glo ATP depletion luminescence.
Calcium-dependent protein kinase 1 (Plasmodium falciparum (isolate 3D7)), sequence (P62344 whole entry, looked up): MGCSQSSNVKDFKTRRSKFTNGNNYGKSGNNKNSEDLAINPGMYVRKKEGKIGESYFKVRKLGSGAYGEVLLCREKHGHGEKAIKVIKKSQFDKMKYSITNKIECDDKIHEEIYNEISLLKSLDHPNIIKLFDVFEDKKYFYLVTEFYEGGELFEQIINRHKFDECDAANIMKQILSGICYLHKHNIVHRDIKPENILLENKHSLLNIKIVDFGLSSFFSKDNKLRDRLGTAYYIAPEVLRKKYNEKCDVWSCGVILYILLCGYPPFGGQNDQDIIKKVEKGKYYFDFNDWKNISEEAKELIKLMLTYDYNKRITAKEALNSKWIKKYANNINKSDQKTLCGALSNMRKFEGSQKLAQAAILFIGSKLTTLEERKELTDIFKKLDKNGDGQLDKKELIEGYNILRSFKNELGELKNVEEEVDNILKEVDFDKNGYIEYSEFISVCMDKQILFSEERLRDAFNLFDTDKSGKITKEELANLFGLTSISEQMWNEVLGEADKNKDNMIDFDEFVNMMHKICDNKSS
Assay [6] addresses Plasmodium falciparum protein kinase 6 (PK6, PF3D7_1337100) (UniProt Q8IDW1). In words: PfPK6 kinase inhibitors, biochemical, TCAMS library (AID 1159586). Particulars: recombinant PfPK6, Kinase-Glo ATP depletion luminescence.
In assay [7] the target is Protein kinase 7 (PK7), Plasmodium falciparum 3D7 (PF3D7_0213400) (UniProt Q7YTF7). Put plainly: inhibition of Plasmodium PK7 catalytic activity – biochemical, TCAMS antimalarial set, Kinase-Glo luminescence (AID 1159587). Particulars: recombinant PfPK7, Kinase-Glo ATP depletion luminescence.
Protein kinase 7 (PK7), Plasmodium falciparum 3D7 (PF3D7_0213400), sequence (Q7YTF7 1-343): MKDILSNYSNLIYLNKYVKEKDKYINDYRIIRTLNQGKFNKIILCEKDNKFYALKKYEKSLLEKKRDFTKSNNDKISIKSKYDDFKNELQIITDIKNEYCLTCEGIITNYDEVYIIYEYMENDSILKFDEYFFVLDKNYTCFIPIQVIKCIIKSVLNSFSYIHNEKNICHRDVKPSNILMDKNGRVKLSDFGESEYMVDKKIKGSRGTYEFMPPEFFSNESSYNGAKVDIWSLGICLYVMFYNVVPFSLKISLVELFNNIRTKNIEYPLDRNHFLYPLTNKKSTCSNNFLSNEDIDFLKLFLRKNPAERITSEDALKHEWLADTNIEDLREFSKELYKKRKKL
Assay [8] has as its target Calcium-dependent protein kinase 4 (Plasmodium falciparum (isolate 3D7)) (UniProt Q8IBS5). Put plainly: PfCDPK4 kinase inhibitors, biochemical, TCAMS library (AID 1159588; cut-off not given, nearly all actives have IC50 up to about 0.91 µM). Particulars: recombinant PfCDPK4, Kinase-Glo ATP depletion luminescence.

Values without a mark were called inactive. For some of these results: Potency and affinity values are given separately. Active and inactive are the calls of the source. Unless noted, the rule behind the calls is not given here.

Calcium-dependent protein kinase 4 (Plasmodium falciparum (isolate 3D7)), sequence (Q8IBS5 whole entry, looked up): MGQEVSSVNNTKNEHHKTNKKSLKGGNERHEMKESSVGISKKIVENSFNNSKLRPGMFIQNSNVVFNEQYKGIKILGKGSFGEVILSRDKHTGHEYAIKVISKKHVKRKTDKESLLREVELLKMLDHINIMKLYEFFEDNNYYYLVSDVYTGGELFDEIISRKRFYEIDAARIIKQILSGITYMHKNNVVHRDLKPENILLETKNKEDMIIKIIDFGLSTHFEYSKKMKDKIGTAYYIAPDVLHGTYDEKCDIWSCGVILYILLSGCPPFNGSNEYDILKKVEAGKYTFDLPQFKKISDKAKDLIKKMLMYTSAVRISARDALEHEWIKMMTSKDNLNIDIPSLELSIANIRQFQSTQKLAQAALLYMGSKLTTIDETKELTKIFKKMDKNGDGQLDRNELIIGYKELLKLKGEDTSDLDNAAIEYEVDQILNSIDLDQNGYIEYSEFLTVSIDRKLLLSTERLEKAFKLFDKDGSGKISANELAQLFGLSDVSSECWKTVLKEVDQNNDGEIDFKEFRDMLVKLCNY
Plasmodium falciparum protein kinase 6 (PK6, PF3D7_1337100), sequence (Q8IDW1 1-305): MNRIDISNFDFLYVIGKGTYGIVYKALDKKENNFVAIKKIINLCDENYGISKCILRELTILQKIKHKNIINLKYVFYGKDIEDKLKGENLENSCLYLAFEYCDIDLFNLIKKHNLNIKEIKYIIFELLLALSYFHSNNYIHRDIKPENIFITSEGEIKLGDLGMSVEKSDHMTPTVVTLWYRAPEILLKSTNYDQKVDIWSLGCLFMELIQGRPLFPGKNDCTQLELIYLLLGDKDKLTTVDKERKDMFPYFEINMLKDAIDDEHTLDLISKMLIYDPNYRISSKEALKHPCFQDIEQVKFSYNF

With `COc1ccc(-c2nonc2NC(=O)c2ccc(C(C)(C)C)cc2)cc1OC`, the figures for the growth inhibition in assay [1] and in assay [4] were 73% (active) and 99% (active), respectively. In addition, the inhibition in assay [2] is -3%; in assay [3], -2%. Also, the result in assay [5], in assay [6], in assay [7] and in assay [8] was inactive.

In the case of `O=C(O)c1ccc2c(c1)N(C(=O)CNCc1ccc(F)cc1)CC(=O)N2CCCc1ccccc1`, the growth inhibition is -2% in assay [1] and 95% (active) in assay [4]. For the same compound, the inhibition was 1% in assay [2] and 2% in assay [3]. The outcome in assay [5], in assay [6], in assay [7] and in assay [8] was inactive.

In the case of `CN=C(Nc1c(Cl)cccc1Cl)N(C)C`, the growth inhibition in assay [1] is 1%; in assay [4] it was 98% (active). Further, the results for the inhibition in assay [2] and in assay [3] were -12% and -1%, respectively. Also, the result in assay [5], in assay [6], in assay [7] and in assay [8] was inactive.

Turning to `CC1(C)N=C(N)N=C(N)N1OCCCSc1ccccc1`, the growth inhibition in assay [1] was 94% (active); in assay [4] it was 93% (active). Besides, the inhibition in assay [2] was 69% (active); in assay [3], 0%. In addition, the outcome in assay [5], in assay [6], in assay [7] and in assay [8] was inactive.

`CC(C)(C)C1CCc2onc(C(=O)Nc3cc(Cl)ccc3O)c2C1` (stereo not given): the growth inhibition in assay [1] was 82% (active); in assay [4] it was 98% (active). Further, the inhibition is 5% in assay [2] and -2% in assay [3]. In addition, the outcome in assay [5], in assay [6], in assay [7] and in assay [8] was inactive.

As for `NC(=O)c1ccc(C(=O)Nc2cccc(-c3ccc(-c4nc5ccc(C(F)(F)F)cc5[nH]4)cc3)c2)cc1`, the growth inhibition was 31% in assay [1] and 100% (active) in assay [4]. The inhibition in assay [2] is 35%; in assay [3], -1%. Also, the outcome in assay [5], in assay [6], in assay [7] and in assay [8] was inactive.

As for `NC1CCN(c2nc(NCCc3ccc(O)cc3)nc(NCc3ccccc3-c3ccc(C(F)(F)F)cc3)n2)CC1`, the growth inhibition was 72% (active) in assay [1] and 100% (active) in assay [4]. Besides, the inhibition in assay [2] was 18%; in assay [3], 1%. The outcome in assay [5], in assay [6], in assay [7] and in assay [8] was inactive.

With `Cc1cc(OCCCN2CCC(NS(=O)(=O)c3ccc(Cl)c(Cl)c3)CC2)c2ccccc2n1`, the growth inhibition in assay [1] was 35%; in assay [4], 96% (active). Moreover, the figures for the inhibition in assay [2] and in assay [3] were 11% and 1%, respectively. Also, the result in assay [5], in assay [6], in assay [7] and in assay [8] was inactive.

For `CCCN(CCC)C(=S)N=Nc1c(O)[nH]c2ccccc12`, the growth inhibition in assay [1] is 86% (active); in assay [4], 97% (active). Also, the results for the inhibition in assay [2] and in assay [3] were 28% and -3%, respectively. Further, the outcome in assay [5], in assay [6], in assay [7] and in assay [8] was inactive.

As to `COC(=O)c1cccc(CNCc2ccc(-c3ccc(-c4nc5ccc(C(F)(F)F)cc5[nH]4)s3)cc2)c1`, the results for the growth inhibition in assay [1] and in assay [4] were 96% (active) and 101% (active), respectively. For the same compound, the inhibition in assay [2] is 34%; in assay [3], -2%. In addition, the result in assay [5], in assay [6], in assay [7] and in assay [8] was inactive.

In the case of `CC(=O)Nc1ccc(OCCCCN(Cc2ccccc2C(F)(F)F)c2ccc(C(F)(F)F)c(C#N)c2)c(Cl)c1`, the growth inhibition in assay [1] and in assay [4] was 96% (active) each time. Also, the inhibition in assay [2] was 14%; in assay [3], -1%. The outcome in assay [5], in assay [6], in assay [7] and in assay [8] was inactive.

Consider `O=C(/C=C/c1ccc(Cl)c(Cl)c1)NCCCCCN1CCC(NC(=O)Nc2cccc(Cl)c2F)CC1`, for which the growth inhibition was 30% in assay [1] and 101% (active) in assay [4]. For the same compound, the inhibition in assay [2] was 75% (active); in assay [3], 4%. Moreover, the result in assay [5], in assay [6], in assay [7] and in assay [8] was inactive.

In the case of `Clc1cnc2ccc3c(c2c1CCN1CCC(NCc2cc4c(cn2)OCCO4)CC1)OCCO3`, the growth inhibition in assay [1] is 18%; in assay [4] it was 92% (active). Moreover, the values for the inhibition in assay [2] and in assay [3] were 3% and -2%, respectively. Further, the result in assay [5], in assay [6], in assay [7] and in assay [8] was inactive.

For `COc1cc(NC(=O)c2ccc(-c3ccc(C(C)=O)cc3)s2)ccc1OCCN1CCCC1`, the growth inhibition in assay [1] was 63% (active); in assay [4] it was 100% (active). In addition, the inhibition in assay [2] is 31%; in assay [3], 3%. Also, the result in assay [5], in assay [6], in assay [7] and in assay [8] was inactive.

For the compound `c1cc(C2=N[C@H]3CCCC[C@@H]3N2)ccc1OCCCCCOc1ccc(C2=N[C@@H]3CCCC[C@H]3N2)cc1`, the growth inhibition in assay [1] is 23%; in assay [4], 101% (active). For the same compound, the inhibition is 80% (active) in assay [2] and -5% in assay [3]. Also, the outcome in assay [5], in assay [6], in assay [7] and in assay [8] was inactive.

As for `Oc1ccc(-c2ccccc2)cc1CN1CCCCCC1`, the growth inhibition in assay [1] was 85% (active); in assay [4], 95% (active). Further, the inhibition is 6% in assay [2] and 2% in assay [3]. In addition, the result in assay [5], in assay [6], in assay [7] and in assay [8] was inactive.

Turning to `Cc1cc(N2CCCC2)nc(Nc2ccc(NC(=O)C(C)(C)C)cc2)n1`, the growth inhibition in assay [1] was 15%; in assay [4], 95% (active). The inhibition was 24% in assay [2] and 2% in assay [3]. Also, the result in assay [5], in assay [6], in assay [7] and in assay [8] was inactive.

For `CCCCCCc1cc(Oc2c(I)cc(C[C@H](N)C(=O)O)cc2I)ccc1O`, the growth inhibition was -5% in assay [1] and 97% (active) in assay [4]. For the same compound, the figures for the inhibition in assay [2] and in assay [3] were -2% and -1%, respectively. For the same compound, the outcome in assay [5], in assay [6], in assay [7] and in assay [8] was inactive.

On to `CC1CCCN(C(=O)c2cc(-c3ccccn3)nc3c(Cl)cccc23)C1` (stereo not given), for which the results for the growth inhibition in assay [1] and in assay [4] were 9% and 86% (active), respectively. Besides, the inhibition in assay [2] is 2%; in assay [3], -5%. Besides, the outcome in assay [5], in assay [6], in assay [7] and in assay [8] was inactive.

In the case of `CCCCC(CCCC)CN1C(=O)C(c2ccccc2)(c2ccccc2)N=C1N`, the growth inhibition in assay [1] and in assay [4] was 96% (active) throughout. In addition, the results for the inhibition in assay [2] and in assay [3] were 28% and -3%, respectively. In addition, the result in assay [5], in assay [6], in assay [7] and in assay [8] was inactive.
